{
  "source": "the supplement of paper PMC6411743",
  "assay_in_all_cases": "NP40-soluble protein abundance relative to vehicle (solubility fold change) (ratio); higher = more soluble protein in presence of ATP",
  "key": {"[1]": {"biological_target": "T1, SPAG7 (UniProt O75391)", "T1 sequence (whole entry)": "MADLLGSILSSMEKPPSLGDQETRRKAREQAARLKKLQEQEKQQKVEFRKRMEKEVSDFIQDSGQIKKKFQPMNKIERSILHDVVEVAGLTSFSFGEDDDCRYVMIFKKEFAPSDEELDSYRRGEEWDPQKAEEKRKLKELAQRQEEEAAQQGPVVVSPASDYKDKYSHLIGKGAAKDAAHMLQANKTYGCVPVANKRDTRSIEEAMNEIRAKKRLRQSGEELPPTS", "outline": "(§1)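 Values are fold changes against the detergent-processed vehicle, based on vsn-normalised intensities. Jurkat crude lysate was treated at eight concentrations from 0.1 to 10 mM (10 min at room temperature, then 3 min at 37 °C), solubilised with 0.8% NP40 and benzonase, ultracentrifuged and analysed by TMT-labelled LC-MS/MS over three independent experiments.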"}, "[2]": {"biological_target": "T2, UniProt O95294|O95294-2|O95294-3|O95294-4", "T2 sequence (whole entry)": "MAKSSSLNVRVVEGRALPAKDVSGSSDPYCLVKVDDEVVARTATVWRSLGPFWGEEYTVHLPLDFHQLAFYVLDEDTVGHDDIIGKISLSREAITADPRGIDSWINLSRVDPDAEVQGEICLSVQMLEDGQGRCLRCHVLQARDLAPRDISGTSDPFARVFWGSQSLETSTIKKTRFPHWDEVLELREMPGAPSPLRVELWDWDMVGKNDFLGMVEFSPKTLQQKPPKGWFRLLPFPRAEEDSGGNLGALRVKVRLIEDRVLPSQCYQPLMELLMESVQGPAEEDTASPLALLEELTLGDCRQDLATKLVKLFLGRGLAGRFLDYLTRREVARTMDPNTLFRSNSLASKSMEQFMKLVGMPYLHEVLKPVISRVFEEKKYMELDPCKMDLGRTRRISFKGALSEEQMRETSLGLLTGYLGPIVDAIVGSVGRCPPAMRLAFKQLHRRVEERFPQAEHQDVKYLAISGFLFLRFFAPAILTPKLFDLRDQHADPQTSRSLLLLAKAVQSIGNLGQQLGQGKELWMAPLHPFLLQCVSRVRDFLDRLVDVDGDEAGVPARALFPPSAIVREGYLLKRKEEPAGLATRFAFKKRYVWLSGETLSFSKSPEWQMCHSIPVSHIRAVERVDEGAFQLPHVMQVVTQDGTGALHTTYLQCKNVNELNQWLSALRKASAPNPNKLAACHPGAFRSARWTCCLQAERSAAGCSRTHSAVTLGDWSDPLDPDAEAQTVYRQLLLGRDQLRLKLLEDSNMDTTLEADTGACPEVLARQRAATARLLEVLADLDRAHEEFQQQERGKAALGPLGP", "outline": "as §1"}, "[3]": {"biological_target": "T3, UniProt O95379-3|O95379-4", "T3 sequence (whole entry)": "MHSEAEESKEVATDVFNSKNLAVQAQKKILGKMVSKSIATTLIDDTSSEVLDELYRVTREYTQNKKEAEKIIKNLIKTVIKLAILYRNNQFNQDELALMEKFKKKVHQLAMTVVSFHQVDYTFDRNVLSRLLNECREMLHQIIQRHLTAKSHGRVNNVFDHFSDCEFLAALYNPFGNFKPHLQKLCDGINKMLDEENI", "outline": "as §1"}, "[4]": {"biological_target": "T4, UniProt O95983|O95983-2|K7EIE8", "T4 sequence (whole entry)": "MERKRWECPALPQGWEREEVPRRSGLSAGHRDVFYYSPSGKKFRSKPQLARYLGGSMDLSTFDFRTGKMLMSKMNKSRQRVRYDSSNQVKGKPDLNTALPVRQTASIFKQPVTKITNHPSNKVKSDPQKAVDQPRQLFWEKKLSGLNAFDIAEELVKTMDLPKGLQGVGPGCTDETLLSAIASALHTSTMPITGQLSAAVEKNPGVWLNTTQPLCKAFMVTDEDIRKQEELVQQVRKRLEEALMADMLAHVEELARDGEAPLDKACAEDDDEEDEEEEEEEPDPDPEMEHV", "outline": "as §1"}},
  "note": "± gives the standard deviation of the averaged measurements. The full data set covers some 6,500 targets. This sample favours those with the largest changes.",
  "data": [
    {"compound": "Nc1ncnc2c1ncn2[C@@H]1O[C@H](COP(=O)(O)OP(=O)(O)OP(=O)(O)O)[C@@H](O)[C@H]1O", "note": "[adenosine triphosphate]", "values": [
      {"measurement": "NP40-soluble protein abundance", "setting": "[1]; concentration: 2mM", "value": "0.964 ± 0.047"},
      {"measurement": "NP40-soluble protein abundance", "setting": "[1]; concentration: 4mM", "value": "0.964 ± 0.04"},
      {"measurement": "NP40-soluble protein abundance", "setting": "[1]; concentration: 6mM", "value": "0.969 ± 0.046"},
      {"measurement": "NP40-soluble protein abundance", "setting": "[1]; concentration: 8mM", "value": "0.9594 ± 0.0036"},
      {"measurement": "NP40-soluble protein abundance", "setting": "[1]; concentration: 10mM", "value": "0.903 ± 0.058"},
      {"measurement": "NP40-soluble protein abundance", "setting": "[2]; concentration: 1mM", "value": "0.95 ± 0.03"},
      {"measurement": "NP40-soluble protein abundance", "setting": "[2]; concentration: 2mM", "value": "0.96 ± 0.069"},
      {"measurement": "NP40-soluble protein abundance", "setting": "[2]; concentration: 4mM", "value": "1.01 ± 0.058"},
      {"measurement": "NP40-soluble protein abundance", "setting": "[2]; concentration: 6mM", "value": "0.994 ± 0.11"},
      {"measurement": "NP40-soluble protein abundance", "setting": "[2]; concentration: 8mM", "value": "0.962 ± 0.13"},
      {"measurement": "NP40-soluble protein abundance", "setting": "[2]; concentration: 10mM", "value": "0.965 ± 0.15"},
      {"measurement": "NP40-soluble protein abundance", "setting": "[3]; concentration: 1mM", "value": "0.855 ± 0.036"},
      {"measurement": "NP40-soluble protein abundance", "setting": "[3]; concentration: 2mM", "value": "0.93 ± 0.019"},
      {"measurement": "NP40-soluble protein abundance", "setting": "[3]; concentration: 4mM", "value": "0.885 ± 0.032"},
      {"measurement": "NP40-soluble protein abundance", "setting": "[3]; concentration: 6mM", "value": "0.9504 ± 0.0062"},
      {"measurement": "NP40-soluble protein abundance", "setting": "[3]; concentration: 8mM", "value": "0.932 ± 0.035"},
      {"measurement": "NP40-soluble protein abundance", "setting": "[3]; concentration: 10mM", "value": "0.85 ± 0.1"},
      {"measurement": "NP40-soluble protein abundance", "setting": "[4]; concentration: 1mM", "value": "1.03 ± 0.12"},
      {"measurement": "NP40-soluble protein abundance", "setting": "[4]; concentration: 2mM", "value": "0.983 ± 0.078"},
      {"measurement": "NP40-soluble protein abundance", "setting": "[4]; concentration: 4mM", "value": "0.98 ± 0.035"}
    ]}
  ]
}
